± gives the standard deviation of the averaged measurements.

For the assay, the system named is (+)-trans-4-thujanol A-neuron OSN class. Description: net action potential response of A-neuron (blank-subtracted) (spikes/s (Hz)); higher = stronger excitation. The following applies: 10 µg on filter paper; neuron: A neuron (large spike amplitude). On the procedure: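 Single sensillum recordings from antennal olfactory sensilla of live adult Ips typographus. Each compound was 10 µg in paraffin oil on filter paper, delivered as a 0.5 s puff. Net response = spikes in the first 0.5 s of response minus the 0.5 s pre-stimulus count, doubled to give Hz, with blank response subtracted. Values are for the large-spike A-neuron class of each of seven sensillum types that co-house the lanierone B-neuron; N = 1-4 sensilla, averaged.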
As for `C=CCc1ccc(OC)cc1` [Estragole], the “net action potential response” value came out at 1 ± 2. On to `O=Cc1ccccc1` [Benzaldehyde], for which the “net action potential response” value was -0.5 ± 1.9. Regarding `Cc1ccccc1` [Toluene], the “net action potential response” value was 0.5 ± 2.5.
